In PubChem BioAssay AID1259421 (Broad Institute, 2018):
Values joined by “and” are separate entries in the source; they are usually repeats but may differ in a detail not shown here. Equal entries are not always repeated. The whole screen tested about 6,400 compounds, of which about 610 (9.5%) were called active. Rule as the data show it: active = activity change below about -70%; inconclusive = no clear call, values can overlap the other calls; inactive = above that. The list comes from a sample in which actives are over-represented; it also holds similar structures and randomly drawn compounds. Some structures have more than one record in an assay (separate samples or runs), and their calls can disagree.

Assay: Toxoplasma gondii ME49Luc growth in HeLa cells, luciferase, no IFN-y, primary screen (AID 1259421)
Details: T. gondii ME49Luc in HeLa, 72 h, stronger effect = lower value, concentration not given here

SMILES | activity change, negative = inhibition
CC1(C)C(=O)C=C[C@@]2(C)C1C(=O)C(=O)[C@]1(C)C2CC[C@@]2(C)[C@H](c3ccoc3)C[C@H]3O[C@]321 (stereo not given in full) | -86.1% (active)
CCCCCCC(C)(C)c1ccc(C2CC(O)CCC2CCCO)c(O)c1 (stereo not given) | 0.246% (inactive)
CC(=O)C1CCC2C3CCC4C[C@H](O)CCC4(C)C3C[C@H](O)C12C (stereo not given in full) | 3.84% (inactive)
CN1Cc2ccccc2[C@@H]2c3cccc4[nH]cc(c34)C[C@H]21 | -78.9% (active)
CCN(CC)CCOC1CCC2(C)C(=CCC3C4CCC(=O)C4(C)CCC32)C1 (stereo not given) | -5.47% (inactive)
COC(=O)CN1CN(c2ccccc2)C2(CCN(Cc3cccc4ccccc34)CC2)C1=O | -6.13% (inactive)
c1cncc(C2CCCCN2)c1 (stereo not given) | 9.05% (inactive) and -25.4% (inactive)
OC1(c2ccc(Cl)cc2)c2ccccc2C2=NCCN21 (stereo not given) | 22.1% (inactive)
O=C1CC[C@@]2(O)[C@H]3Cc4ccc(O)c5c4C2(CCN3CC2CC2)[C@H]1O5 | -9.85% (inactive)
CN1CCC2=C(C1)c1ccccc1Cc1ccccc12 | 3.96% (inactive)
CC(C)(C)OC(=O)c1ncn2c1[C@@H]1CCCN1C(=O)c1c(Br)cccc1-2 | 6.65% (inactive)
CC1(C)CC[C@]2(C(=O)O)CC[C@]3(C)[C@H](C(=O)C=C4[C@@]5(C)C=C(C#N)C(=O)C(C)(C)[C@@H]5CC[C@]43C)[C@@H]2C1 | -98.8% (active)
COC(=O)CN1CN(c2ccccc2)C2(CCN(Cc3ccc4ccccc4c3)CC2)C1=O | 13.3% (inactive)
O=C(NC(=O)c1c(F)cccc1F)Nc1cc(Cl)c(OC(F)(F)C(F)C(F)(F)F)cc1Cl (stereo not given) | -81.8% (active) and -81.1% (active)
CC(=O)O[C@H]1C(=O)[C@@]2(C)C([C@H](OC(=O)c3ccccc3)[C@]3(O)C[C@H](O)C(C)=C1C3(C)C)[C@]1(OC(C)=O)CO[C@@H]1C[C@@H]2O (stereo not given in full) | -56.1% (inactive)
CN1CCc2cc3c(cc2C1[C@@H]1OC(=O)c2c1ccc1c2OCO1)OCO3 (stereo not given in full) | 8.11% (inactive)
CC(=O)OCC(=O)[C@H]1CC[C@H]2[C@@H]3CC[C@H]4C[C@H](O)CC[C@]4(C)[C@H]3C(=O)C[C@]12C | -8.47% (inactive)
CC[C@H]1CN2CCC1C[C@@H]2[C@@H](O)c1ccnc2ccc(OC)cc12 (stereo not given in full) | 14.8% (inactive) and 8.86% (inactive)
OC1CC2CCCC(C1)N2Cc1ccccc1 (stereo not given) | 4.85% (inactive)
C[C@]12CC[C@H](O)C[C@H]1CC[C@@H]1[C@@H]2CC[C@]2(C)[C@@H](c3ccc(=O)oc3)C[C@H]3OC132 (stereo not given in full) | -78.4% (active)
CCCn1c(C)c(C(=O)c2cccc3ccccc23)c2ccccc21 | 93.6% (inactive)
Cc1ccccc1-n1c(CF)nc2ccc(N)cc2c1=O | 11.5% (inactive)
C=CC[C@]1(O)CCC2C3CCC4=CC(=O)CCC4=C3C=C[C@@]21C (stereo not given in full) | 11.2% (inactive)
O=C1NCN(c2ccccc2)C12CCN(CC1COc3ccccc3O1)CC2 (stereo not given) | -3.91% (inactive) and 4.3% (inactive)
CN(C)[C@@H]1C(=O)C(C(N)=O)C(=O)[C@@]2(O)C(=O)C3C(=O)c4c(O)cccc4[C@](C)(O)[C@H]3C[C@@H]12 (stereo not given in full) | 4.49% (inactive)
CC(=O)Oc1ccc(/C=C/c2cc(OC(C)=O)cc(OC(C)=O)c2)cc1 | 11.4% (inactive)
C[C@]12CC[C@@H]3c4ccc(OC(=O)N(CCCl)CCCl)cc4CC[C@H]3[C@@H]1CC[C@@H]2OP(=O)(O)O | 10.9% (inactive)

SMILES | activity change, negative = inhibition
CC(=O)C1CCC2C3CCC4CC(C)(O)CCC4(C)C3CCC12C (stereo not given) | 13.6% (inactive)
CC(CO)NC(=O)C1C=C2c3cccc4[nH]cc(c34)C[C@H]2N(C)C1 (stereo not given in full) | 15.2% (inactive) and -0.618% (inactive)
COC[C@@H](NC(C)=O)C(=O)NCc1ccccc1 | -51% (inactive)
C[C@H](N)Cc1cnc[nH]1 | 10.9% (inactive)
C#CC1(O)CCC2C3CCC4=CC(=O)CCC4(C)C3CCC21C (stereo not given) | -6.31% (inactive) and -17.5% (inactive)
COc1ccc(C(=O)O)cc1OC | 8.1% (inactive)
CC(C(=O)OC1CC2CCC(C1)N2C)c1ccc(Br)cc1 (stereo not given) | -1.35% (inactive) and 1.24% (inactive)
O=C1CN=C(c2cccc(Br)c2)c2oc3ccccc3c2N1 | 22.5% (inactive)
Cc1cc(C)cc(C(=O)OC2CC3CCC(C2)N3C)c1 (stereo not given) | -12.3% (inactive) and -9.52% (inactive)
COC(=O)NC(=S)Nc1ccccc1NC(=S)NC(=O)OC | 8.42% (inactive) and 11.6% (inactive)
C[C@]12[C@H](O)CC3C(CC[C@@H]4C[C@@H](O)CC[C@]34C)[C@@]1(O)CC[C@@H]2C1=CC(=O)OC1 (stereo not given in full) | -84.3% (active)
C[C@]12CC[C@H]3[C@@H](CCC4=CC(=O)CC[C@@]43C)[C@@H]1CC[C@H]2O | 8.39% (inactive)
COc1ccc2c(c1OC)C(=O)O[C@@H]2[C@H]1c2cc3c(cc2CCN1C)OCO3 | 2.97% (inactive)
COc1ccc2c(c1)CN(C)CC2c1ccc(Cl)c(Cl)c1 (stereo not given) | 5.02% (inactive)
Fc1ccc(C(OCCN2CCN(CCCc3ccccc3)CC2)c2ccc(F)cc2)cc1 | -67.4% (inactive) and 5.82% (inactive)
C[C@H](N)Cn1ccc2cc(F)c(Cl)cc21 | 7.22% (inactive)
CC(C)=CCCN1CCC(NC(=O)[C@](O)(c2ccccc2)C2CCCC2)CC1 | 1.64% (inactive)
C[C@]12CC[C@@H](O)C[C@@H]1CC[C@@H]1[C@@H]2CC[C@]2(C)[C@@H](C(=O)CO)CC[C@@H]12 | 8.82% (inactive)
CN(C)[C@@H]1C(=O)C(C(N)=O)C(=O)[C@@]2(O)C(=O)C3C(=O)c4c(O)cccc4[C@@](C)(O)C3[C@H](O)C12 (stereo not given in full) | -0.0524% (inactive)
CCCC[N+]1(C)[C@@H]2CC(OC(=O)[C@@H](CO)c3ccccc3)C[C@H]1[C@@H]1O[C@@H]12 (stereo not given in full) | 2.27% (inactive)
Cc1c(C(=O)c2cccc3ccccc23)c2cccc3c2n1[C@@H](CN1CCOCC1)CO3 | 46.7% (inactive)
CC(C)CC(NC(=O)C(Cc1ccccc1)NC(=O)CNC(=O)[C@H](C)NC(=O)C(N)Cc1ccc(O)cc1)C(=O)N[C@H](CCCN=C(N)N)C(=O)O (stereo not given in full) | 10.6% (inactive)
COc1ccc2c(c1O)-c1cc(O)cc3c1[C@@H](C2)N(C)CC3 | -5.61% (inactive)
C[C@@H]1C[C@@H]([C@H](O)CC2CC(=O)NC(=O)C2)C(=O)[C@@H](C)C1 | -81.3% (active) and -84.7% (active)
C[C@]12CC[C@H]3[C@@H](CCC4=CC(=O)CC[C@@H]43)[C@@H]1CC[C@@H]2O | -79.7% (active)
NC1CCN(c2cccnc2)C1 (stereo not given) | 10.7% (inactive)
NC1=NC(=O)N2CC12 (stereo not given) | 6.84% (inactive)

SMILES | activity change, negative = inhibition
COc1cc([C@@H]2c3cc4c(cc3[C@@H](O)C3COC(=O)C32)OCO4)cc(OC)c1O (stereo not given in full) | -8.26% (inactive)
COc1cc2c3cc1Oc1c(OC)c(OC)cc4c1[C@@H](Cc1cccc(c1)Oc1ccc(c(O)c1)C[C@@H]3N(C)CC2)N(C)CC4 | -11.3% (inactive)
O=C(O[C@H]1CN2CCC1CC2)N(Cc1cc(F)c(F)c(F)c1)c1cccc(F)c1 | 16.6% (inactive)
CCN(CC)Cc1nccn1-c1ccc([N+](=O)[O-])cc1C(=O)c1ccccc1Cl | -2.08% (inactive)
NC(=O)c1cn(C2OC(CO)[C@H](O)[C@@H]2O)c2ncnc(N)c12 (stereo not given in full) | -91.9% (active)
Cc1c2ccncc2c(C)c2c1[nH]c1ccccc12 | -83.1% (active)
CC1(C)C(=O)[C@@H]2O[C@@H]2[C@@]2(C)C1C[C@@H](O)[C@]1(C)C2CC[C@@]2(C)[C@H](c3ccoc3)OC(=O)C3OC321 (stereo not given in full) | 20.5% (inactive)
O=C(N[C@H]1CN2CCC1CC2)c1cc2cccc(Cl)c2s1 | 25.6% (inactive)
C[C@]12CCC(=O)C=C1CCC1C2CC[C@@]2(C)C1CC[C@@H]2O (stereo not given in full) | -78.3% (active) and -86.2% (active)
C[C@H](Cc1ccc(OCC(=O)O)cc1)NC[C@H](O)c1cccc(Cl)c1 | 4.02% (inactive) and 20.9% (inactive)
CN(C)CCc1ccc(O)cc1 | 15.3% (inactive) and 3.73% (inactive)
CCCCC/C=C\C/C=C\C/C=C\C/C=C\CCCC(=O)NCCO | 34.9% (inactive)
CCC(C)C(=O)O[C@H]1[C@H](O)C2C(CN3CC(C)CCC3[C@@]2(C)O)C2C[C@]34O[C@]5(O)C(OC(=O)C(C)(O)CC)CC[C@@]3(C)C5C(OC(C)=O)[C@@H](OC(C)=O)C4[C@@]21O (stereo not given in full) | 1.67% (inactive)
Cc1ncc(CNC(=O)N(CCCl)[NH2+][O-])c(N)n1 | 18.6% (inactive)
CCN1CC2(COC(=O)c3ccccc3N3C(=O)CC(C)C3=O)CCC(OC)C34C5CC6C(OC)CC(O)(C5C6OC)C(O)(C(OC)C23)C14 (stereo not given) | 4.55% (inactive)
c1ccc2c(c1)[I+]c1ccccc1-2 | -67.1% (inactive) and -88.6% (active)
O=[N+]([O-])NC1=NCCN1Cc1ccc(Cl)nc1 | 8.16% (inactive)
C=CCN1CC[C@]2(C)c3cc(O)ccc3CC1[C@@H]2C | 17.7% (inactive)
CC1(C)CC(O)CC(C)(C)N1O | 8.37% (inactive) and 5.38% (inactive) and 2.68% (inactive)
CC(=O)[O][Hg][c]1ccccc1 | -50.7% (inactive)
N#CC(C#N)=Cc1ccc(O)c(O)c1 | 10.7% (inactive) and 7.11% (inactive)
Oc1ccc2c(c1)[C@@]13CCCC[C@@]1(O)[C@@H](C2)N(CC1CCC1)CC3 | 18.4% (inactive)
CCN1C[C@]2(COC)CCC(OC)[C@@]34C5C[C@]6(O)[C@H](OC(=O)c7ccc(OC)cc7)C5[C@@](OC(C)=O)(C[C@H]6OC)[C@@H]([C@H](OC)C23)[C@@H]14 (stereo not given in full) | -1.07% (inactive)
O=C(O)C(Cl)Cl | 30.7% (inactive)
Oc1ccc2c3c1OC1c4[nH]c5ccccc5c4CC4(O)C(C2)N(CC2CC2)CCC314 (stereo not given) | 6.33% (inactive)
O=Cc1cn(Cc2ccc(Cl)cc2)c2ccccc12 | 3.18% (inactive)
